The source made the active and inactive calls. The rule behind the calls is not given here.
Target: Muscarinic acetylcholine receptor M1 (Rattus norvegicus) (UniProt P08482)
Experiment: M1 potentiation check of M4 PAM analogs – cell-based, ACh fold-shift, calcium mobilization, selectivity assay for M4 PAM project, SAR follow-up (AID 1932)
Conditions: rM1-expressing cells, ACh CRC fold-shift; series mostly up to 1 µM

Sequence of Muscarinic acetylcholine receptor M1 (Rattus norvegicus) (P08482 whole entry, looked up): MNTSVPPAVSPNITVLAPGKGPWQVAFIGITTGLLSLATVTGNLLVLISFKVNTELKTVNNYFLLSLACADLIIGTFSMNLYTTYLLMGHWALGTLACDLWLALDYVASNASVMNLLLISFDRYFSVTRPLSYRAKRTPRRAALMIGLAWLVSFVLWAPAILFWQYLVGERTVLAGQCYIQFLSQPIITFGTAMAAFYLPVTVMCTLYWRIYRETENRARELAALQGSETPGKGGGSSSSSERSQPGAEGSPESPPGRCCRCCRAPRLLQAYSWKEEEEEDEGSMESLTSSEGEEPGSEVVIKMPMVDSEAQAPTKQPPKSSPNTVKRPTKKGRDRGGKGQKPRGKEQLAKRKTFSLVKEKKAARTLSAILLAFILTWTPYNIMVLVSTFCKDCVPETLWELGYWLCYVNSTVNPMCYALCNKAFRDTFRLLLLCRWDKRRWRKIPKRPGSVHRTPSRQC

outcome, inactive:
Cc1cc(OCCN2CCOCC2)nc2sc(C(=O)NC(C)(C)C)c(N)c12, Cc1cc(OCc2ccncc2)nc2sc(C(=O)NCc3cccc(F)c3F)c(N)c12, COc1ccc(CNC(=O)c2sc3nc(OCc4ccncc4)cc(C)c3c2N)cc1, Cc1cc(OCc2ccncc2)nc2sc(C(=O)NCc3cc(F)ccc3F)c(N)c12

From PubChem BioAssay AID1932 (Vanderbilt High Throughput Screening Facility, 2009)
